This note sets out measurements from ChEMBL document CHEMBL4513216, “Probing the Open Global Health Chemical Diversity Library for Multistage-Active Starting Points for Next-Generation Antimalarials” (ACS Infect Dis, 2020).

Hit rate of the full screen: of about 65,000 compounds, about 2,100 (3.2%) showed an effect of 50% or more. The median lay at about -52%. The sample holds strong results, similar compounds and a random draw of the others, so the mix is not that of the screen.

This assay relates to Plasmodium falciparum. Briefly: Screen against P. falciparum Asexual Blood Stage (ABS), at 5uM. Format: functional, Dd2. Particulars: tested at 5 uM.
Turning to `Cc1nc(C)n(CC2CCCN2CC(=O)Nc2ccncc2)n1` (stereo not drawn), the INHIBITION is recorded as -153%.
As for `c1ccc2c(c1)CN(c1ncnc3c1CCNC3)CCO2`, the INHIBITION is 65.9%.
With `CN(Cc1cccnc1)C1COC2(CCN(Cc3nccs3)CC2)C1` (stereo not drawn) the figure was -52.5%.
As for `COc1ccc2[nH]cc(CCNC(=O)C3CCCN(C(C)=O)C3)c2c1` (stereo not drawn), the figure is -30%; as for `Cc1nnc(-c2cccc(N3CCC(NC(C)CC(C)C)CC3)c2)s1` (stereo not drawn), -15.1%; as for `CCN(CC)c1nc2ccsc2c(=O)n1CCC(=O)NCc1ccco1`, -83%.
As for `CCN(CC)C(CNCc1ccc(O)cc1)c1ccco1` (stereo not drawn), the figure is 40.1%; as for `Cc1cc(Cc2ccccc2F)cc(C2CCCNC2)n1` (stereo not drawn), 64.8%; as for `Cc1cccnc1CNC[C@H]1Cn2cc(-c3ccccc3)nc2CO1`, 30.8%.
Turning to `Cc1ncc(CN2CCC(CNS(=O)(=O)C3CC3)C2)cn1` (stereo not drawn), the INHIBITION came out at -131%.
As for `COc1ccc(OCCN(C)c2cc(C)nc(N)n2)cc1`, the figure is 63.7%.
With `Cc1cc(-c2cnc(NC3CCCCC3)nc2-c2ccco2)on1` the figure was -49.1%; with `Cc1cc(N2CCC(c3ncc[nH]3)CC2)nc(N)n1`, -25.6%; with `Cn1cc(N2CC3(CCN(C(=O)c4cccn4C)CC3)OCC2=O)cn1`, -94.7%.
As for `CC(C)OCc1ccc(CNc2cncc(-n3cccn3)n2)cc1`, the figure is -83.1%.
On to `Cc1cc(CN(C)c2nc(-c3ccccn3)nc3c2CCNCC3)n[nH]1`, for which the INHIBITION is 69.2%.
For `O=C(NCCO)NCC(c1ccccc1)N1CCc2sccc2C1` (stereo not drawn), the INHIBITION was -6.62%.
With `CNC(=O)Cc1ccccc1NC(=O)N[C@H]1c2ccccc2C[C@H]1O` the figure was -69.7%; with `CC(C)Nc1nc(N2CCCC2)nc2c1CN(S(C)(=O)=O)CC2`, 50.6%.
With `CN(C)[C@@H]1CCN(C(=O)c2cccn2C)[C@H]1Cc1cnn(C)c1` the figure was -109%.
With `O=C(NC1CCNCC1)C1(N2CCCCC2)Cc2ccccc2C1` the figure was 62.9%; with `CN(C)c1ccccc1CN1CCCC(N2CCCC2=O)C1` (stereo not drawn), -44.5%; with `COc1ccc(CNCCc2cc(F)cc3c2OCOC3)c(OC)c1`, 55.4%.
In the case of `CCN1CCC(CNCc2c[nH]nc2C(C)(C)C)C1` (stereo not drawn), the INHIBITION is recorded as -143%.
With `O=C(c1csc(-c2ccc(C(F)(F)F)cc2)n1)N1CCCNCC1` the figure was -4.67%; with `O=C(c1ccco1)N1CCC2(CCCN(c3ncccn3)C2)C1` (stereo not drawn), -59%.
With `CN(C)CC(C)(C)Cn1cnc(-c2ccccc2)c1-c1ccncc1` the figure was 1.44%.
As for `Cc1n[nH]c(C)c1-c1cc(-c2cccc(O)c2)nc(N)c1C#N`, the figure is -71.8%; as for `Cc1cnn(CCNCCCOc2ccccc2)c1`, -13.6%; as for `Cc1cc(=O)n2nc(-c3cccs3)nc2n1CC(=O)NC(C)C`, -10.8%.
Turning to `CCOc1c(F)cccc1C(=O)N(c1cccnc1)C(C)C`, the INHIBITION was -2.56%.
With `Cc1occc1C(=O)N1CCO[C@H]2[C@@H](Oc3ccccn3)CC[C@@H]21` the figure was -73.5%.
Take `COCCN1CCN(CC2CCCCO2)CC1` (stereo not drawn): the INHIBITION is given as -67.3%.
With `Cc1nccn1-c1ccc(N2CCC(N[C@H](C)C(C)C)CC2)cc1` the figure was -49.6%; with `CC(C)c1nc(CN2CCCCC2Cn2cncn2)cs1` (stereo not drawn), -30.9%.
With `Cc1nc(CN2CCN(c3nc4c(s3)c(C)nn4C)CC2)cs1` the figure was -145%; with `COc1ccc(-c2ccc(C3CNCCO3)nc2)cc1` (stereo not drawn), 65%; with `C=Cn1cc(CN2CCC(c3ncc(Cl)cc3S(C)(=O)=O)CC2)c(C)n1`, 14.8%.
As for `O=C(CO)N1CCCC2(CCN(c3ccsc3)C2=O)C1` (stereo not drawn), the figure is -104%; as for `CCOC(=O)[C@H]1[C@@H](O)C(=O)N(C)C12CCN(C(=O)c1ccccc1)CC2`, -32.3%.
Consider `Cc1noc(C)c1CN1C[C@@H](N(C)Cc2ccco2)[C@H]2OCCC[C@H]21`, for which the INHIBITION came out at 50.4%.
With `CC(C)C(=O)NCCc1nc(-c2ccncc2)n[nH]1` the figure was -11.5%; with `OCc1cn([C@@H]2c3ccccc3C3(CCNCC3)[C@H]2O)nn1`, -114%; with `CCN(CC)C(=O)C1CCCN1C(=O)c1cccc(-n2cnnn2)c1` (stereo not drawn), -72.5%.
For `COc1cc(C)sc1C(=O)NCCC(=O)N(C)Cc1ccccc1`, the INHIBITION was found to be 59.3%.
With `CNS(=O)(=O)c1cccc(C(C)NCc2ccncc2)c1` (stereo not drawn) the figure was -51.1%.
As for `O=C(c1cnccn1)N1CCC2(CC1)CCN(Cc1ccccn1)C2=O`, the figure is -85.2%.
As for `Cc1cc(C(=O)N2CCCC(O)(CN3CCCC3)C2)ccc1Cl` (stereo not drawn), the figure is -21.4%.
With `NCC1CN(C(=O)c2cccc(-n3cccn3)c2)CCO1` (stereo not drawn), the INHIBITION turned out to be -21.2%.
With `Cc1cc(N2CCC(c3ncc[nH]3)CC2)c2ccccc2n1` the figure was 62.6%; with `CC1CN(Cc2ccccc2Cn2cccn2)CCN1C` (stereo not drawn), 48.4%.
With `CCc1cnc(N2C[C@@H]3C[C@H](C(=O)NCC(C)C)[C@H](C2)O3)nc1` the figure was -47.5%; with `CCC(=O)N1CC[C@H]2[C@H](C[C@@H](Cn3cccn3)N2c2nccs2)C1`, -13.4%.
